# Shiga toxin inh: blocks Shiga toxin action in Vero cells. Vero cells, Shiga toxin protein synthesis inhibition reporter. inhibition, % at 38.7 µM. 290,000 compounds, 9.2% hits. AID 2315; in the data active means inhibition mostly above about 28%, no sharp cut-off; inactive means mostly below about 43%; further: 0% is about no effect
# CHX counter: counter-screen for Shiga toxin inhibitors: cycloheximide protein synthesis inhibition. max response, %. 300,000 compounds, 12% hits. cell reporter, cycloheximide protein synthesis inhibition counterscreen; in the data active means max response mostly above about 13%, no sharp cut-off; inactive means mostly below about 14%; further: read at 38.3 µM for the half of the compounds with a filed dose; 0% is about no effect
# Pf growth 48h: P. falciparum growth inhibition at 48 hours (one generation) | P. falciparum luciferase growth in erythrocytes, 48 h | Potency, µM (series often up to 28.7 µM), for the others: top-dose activity change, negative = inhibition, usual class: inhibitors | 310,000 compounds, 5.9% hits | AID 504832; further: potency means the concentration at half of the fitted maximal effect; on the % scale 0 is the no-effect control and ±100 the full control effect
#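 Here the parasites carry a stable luciferase gene and grow inside erythrocytes in Albumax-based RPMI medium with compound for one erythrocytic cycle. Activity is scored as loss of luminescent signal.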
# Pf growth 96h: P. falciparum growth inhibition at 96 hours. Potency, µM (highest dose often 28.7 µM), for inactives: at the highest dose activity change, negative = inhibition, actives largely listed as inhibitors. AID 504834. 320,000 compounds, 6.9% hits. P. falciparum luciferase reporter growth, 96 h; further: potency means the concentration at half of the fitted maximal effect; on the % scale 0 is the no-effect control and ±100 the full control effect
#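 96 h incubation, 37 C, 5% CO2, of luciferase-reporter P. falciparum-infected RBCs (2% hematocrit, 0.05% parasitemia final) with test compounds; endpoint luminescence.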
# Giardia FBPA inh: inhibitors of Giardia lamblia fructose-1,6-bisphosphate aldolase | purified Giardia FBPA | Potency, µM (series often up to 59.6 µM), for inactives: top-dose activity, negative = inhibition, usual class: inhibitors | 290,000 compounds, 0.71% hits | A8B2U2; further: potency means the concentration at half of the fitted maximal effect; on the % scale 0 is the no-effect control and ±100 the full control effect; nearly all actives have a fitted effect of over 55% in size
# Target sequence (A8B2U2 whole entry, looked up): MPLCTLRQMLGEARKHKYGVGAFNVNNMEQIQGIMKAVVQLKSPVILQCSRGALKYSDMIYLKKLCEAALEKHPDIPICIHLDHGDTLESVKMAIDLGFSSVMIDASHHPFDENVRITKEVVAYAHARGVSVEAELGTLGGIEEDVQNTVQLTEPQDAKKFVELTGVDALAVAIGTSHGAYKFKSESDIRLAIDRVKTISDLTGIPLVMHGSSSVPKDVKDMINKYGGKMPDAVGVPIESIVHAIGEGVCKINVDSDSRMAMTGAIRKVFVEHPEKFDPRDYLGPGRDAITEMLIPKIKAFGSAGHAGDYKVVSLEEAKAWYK
#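 Giardia FBPA (40 nM reagent) was preincubated 10 min at RT with compound (up to 57.5 uM final), then substrate plus GAPDH/TPI/NAD/arsenate coupling system with diaphorase/resazurin was added; resorufin fluorescence (525/598 nm) was read after 20 min.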
# NS1 function inh: blocks influenza NS1 protein function. Potency, µM (titrated, usually from 46.1 µM), for inactives: at the top dose activity, positive = more growth. 270,000 compounds, 0.4% hits; calls by dose curve; further: potency means the concentration at half of the fitted maximal effect; actives are rising curves; nearly all actives have a fitted effect of over 50% in size
#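 A cell-based growth assay was used: compounds that relieve NS1-induced slow growth of budding yeast raise OD600. Assay medium was yeast nitrogen base with ammonium sulphate and -URA supplement, pH 6.0, with 2% galactose.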
# An asterisk follows results filed as active; ? = inconclusive; / = not tested or not shown; + = active, no number; [ ] = remark or other dose. Hits are enriched below; roughly 21% of the tested compounds scored in any of these assays. Unless noted, the call rests on the fitted dose curve; in most records, active means well fitted curve in the direction sought with a large enough effect; inconclusive means small, poorly fitted or top-dose-only effect, or another doubt; inactive means no such curve, though single readings can be large; an effect the other way counts as inactive or inconclusive.
SMILES,Shiga toxin inh,CHX counter,Pf growth 48h,Pf growth 96h,Giardia FBPA inh,NS1 function inh
CC(=O)Nc1c(-c2ccc3ccccc3c2)nc2ccccn12,104*,21*,-12%[0.00184 µM],149%,0%,0%
Cc1ncsc1C(=O)N1N=C2/C(=C/c3ccccc3)CCCC2C1c1ccccc1 (configuration not stated),-13,2,?,?,5%,10%
O=C(CCNS(=O)(=O)c1ccccc1)OCc1nnc(-c2ccccc2)o1,/,/,69%,97%,/,/
CCCCn1c(N)c(N(CCOC)C(=O)c2cc(-c3ccc(OC)cc3)nc3ccccc23)c(=O)[nH]c1=O,/,/,9.3µM*,?,/,/
O=[N+]([O-])c1cccc(S(=O)(=O)N2CCCCC2)c1,-6,-2,0%,?,3%,3%
CC1(C)[C@@H]2CC[C@]1(C)[C@@H](OC(=O)CSC#N)C2,/,/,-12%,-19%,/,0%
CCOC(=O)c1c(C)nc2c(C#N)cnn2c1C,-12,-1,-2%,12%,6%,-11%
COC(=O)[C@@H]1CCCN1C(=O)[C@@H](C)CO,/,/,/,/,-1%[12.9 µM],/
COc1ccc(NC(=O)CSC2=NC(=O)CC(C)=N2)cc1,-9,-3,19%,12µM*,4%,-6%
CCc1noc(C)c1C(=O)NC1CCCc2c1cnn2-c1cc(C)cc(C)c1 (configuration not stated),34,34*,?,-28%,9%,-6%
COC(=O)c1ccc2nc(NC(=O)CCS(=O)(=O)c3ccccc3)sc2c1,-1,-1,2%,4%,/,-10%
Cc1nn(-c2ccccc2)c(C)c1/C=N/NC(=O)c1ccccc1O,38*,42*,3.7µM*,6.6µM*,5%,-35%
O=C(Nc1ccccc1N1CCN(C(=O)c2ccccc2)CC1)c1ccc(Cl)cc1,29,1,?,-36%,-5%,/
Cc1onc(-c2ccccc2)c1NC(=O)N(CCC#N)Cc1ccccc1,-15,-2,?,?,3%,0%
COc1ccc2c(c1)CCC/C2=N\NC(=O)c1ccoc1C,+,86*,70%,15%,0%,21%
O=C(NC(=S)Nc1ccc2nc[nH]c2c1)c1ccccc1,50*,22*,103%,147%,?,1%
Cc1ccc(/C=C/C(=O)O)cc1S(=O)(=O)N(CCO)CCO,4,0,-12%,9.3µM*,23%,28%
Cc1cc(C)c(C)c(S(=O)(=O)N2CCC(C(=O)N3CCCC3)CC2)c1C,/,/,12µM*,12µM*,/,/
Cc1cc(C(=O)COc2cccnc2[N+](=O)[O-])c(C)n1-c1ccccc1,56*,59*,50%,64%,-9%,8%
N=c1c2c(n(Cc3ccc(F)cc3)c3c1CCC3)CCCC2,-2,2,?,15%,3%,/
CCN(CC)C(=O)c1ccc(-c2ccccc2)cc1,+,16*,?,?,-2%,-27%
CN(c1ccccc1)S(=O)(=O)c1cccc(NS(=O)(=O)c2ccc(/C=C/C(=O)O)cc2)c1,-17,-1,120%,?,?,5%
Cc1noc(NC(=O)c2ccccc2C(F)(F)F)c1C#N,-3,-3,12%,23%,1%,1%
COc1cc(/C=C2/C(=N)N3C(=NC2=O)SN=C3S(=O)(=O)C(C)C)ccc1OC(=O)c1ccco1,12,-2,-1%,?,/,1%
COC(=O)c1ccc(N2CCN(C)CC2)c([N+](=O)[O-])c1,33,-2,64%,20%,0%,/
SMILES,Shiga toxin inh,CHX counter,Pf growth 48h,Pf growth 96h,Giardia FBPA inh,NS1 function inh
CN(C)c1ccc(N2C(=NC(=O)C3CCCO3)SC3CS(=O)(=O)CC32)cc1 (configuration not stated),21,38*,31%,73%,/,-5%
CCCCCCNc1nc(NCc2ccco2)nc(OCC)n1,25,17,-10%,/,-2%,-97%
O=C(Nc1ccc(C(=O)N2CCCCC2)cc1)c1ccc(Br)cc1,39,9,?,4.1µM*,-9%,-11%
Cc1nc(C(=O)N2CCc3c([nH]c4ccccc34)C2c2ccccn2)cs1 (configuration not stated),80*,5,18%,-14%,-2%,5%
COc1cc(NS(=O)(=O)c2ccc(C)c(C)c2)c(OC)cc1Cl,-9,-6,-4%,6.6µM*,3%,-7%
NC[C@@H]1O[C@H](O[C@@H]2[C@H](O[C@@H]3O[C@H](CO)[C@@H](O)[C@@H]3O)[C@@H](O)[C@@H](N)C[C@H]2N)[C@@H](N)[C@H](O)[C@@H]1O,/,/,-11%[12.8 µM],-26%[12.8 µM],0%[21.7 µM],/
CCC(=O)N1CCc2cc(Br)cc(S(=O)(=O)N3CCCCCC3)c21,11,1,2.9µM*,?,7%,-32%
Cc1nc2ccc(NC(=O)c3ccco3)cc2s1,104*,34*,27%,101%,-8%,-33%
CC1(C)CCCC(C)(C)N1CC(O)COCCOc1ccc(Br)cc1 (configuration not stated),-7,-4,5.9µM*,?,-3%,-8%
CN(C)CCCOc1ccc2c(c1)Sc1ccccc1CC2=O,23,21*,5%,-29%,?,13%
Nc1cccc(C(=O)OCC(=O)Nc2cccc3c2C(=O)c2ccccc2C3=O)c1,-1,-2,20%,-12%,0%,?
Cc1ccc(-c2nnc(-c3ccccc3Br)o2)cc1,/,38*,205%,39%,2%,-26%
O=C(O)C1=C(OCc2ccccc2)C(=O)NCC1,-7,-2,15%,28%,-1%,8%
CN1CCN(C(=O)CCCOc2ccc(Cl)cc2Cl)CC1,-7,10,15%,?,7%,10%
CC(=O)c1c(C)[nH]c(C(=O)CN2C(=O)NC3(CCCCC3C)C2=O)c1C (configuration not stated),/,/,-1%,1%,/,/
CCN(CC)c1ccc(NC(=O)CN2CCN(CC(=O)Nc3ccc(F)cc3)CC2)cc1,-17,-3,?,2.6µM*,-7%,-1%
O=C(Nc1cc(-c2ccccc2)[nH]n1)c1ccccc1,79*,34*,61%,23%,-4%,-48%
O=C(O)CSc1nc2ccccc2o1,78,30*,33%,-1%,13%,2%
Cc1ccc(NC(=O)C2=C(O)c3sccc3N(C)S2(=O)=O)cc1,27,23*,-6%,14%,8%,10%

# Screening data (PubChem BioAssay)
